Screens deposited in PubChem by National Center for Advancing Translational Sciences (NCATS).
HCMV inh – inhibitors of human cytomegalovirus. 410,000 compounds, 4.5% hits. activity change, negative = inhibition, % at 57.5 µM. HFF cells, HCMV-luciferase reporter, 72 h; hits give low values; in the data active means activity change below about -60%; inconclusive means no clear call, values can overlap the other calls; inactive means above about -39%; further: on the % scale 0 is the no-effect control and ±100 the full control effect
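Human foreskin fibroblasts infected with luciferase-reporter HCMV at MOI 1 PFU/cell, compounds at two doses. Luciferase measured 72 h post infection; normalized to buffer-only basal and Salinomycin (10uM) controls.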
HCV inh – blocks hepatitis C virus. Huh7.5.1 HCVcc-Cre infection, luciferase reporter, 44 h. Potency, µM (top dose mostly 41.8 µM), without a hit: at the top dose activity change, negative = inhibition, most hits filed as inhibitors. 340,000 compounds, 3.4% hits; further: potency means the concentration at half of the fitted maximal effect; on the % scale 0 is the no-effect control and ±100 the full control effect
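Cells seeded at 1,000/well and cultured 4 h, then compounds added followed by HCVcc-Cre virus (~0.5 moi). After 44 h further culture, luciferase substrate was added, plates held 15 min at room temperature, and luminescence read for 15 sec.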
LASV entry inh – Lassa virus entry inhibition; Lassa virus pseudotype entry inhibition, cell reporter; Potency, µM (series often up to 37.9 µM), without a hit: at the top dose activity change, negative = inhibition, most hits filed as inhibitors; 300,000 compounds, 1.2% hits; AID 540256; calls by dose curve; tested in HEK293 cells; further: potency means the concentration at half of the fitted maximal effect; on the % scale 0 is the no-effect control and ±100 the full control effect; nearly all actives have a fitted effect of over 50% in size
MARV entry inh – Marburg virus entry inhibition; 300,000 compounds, 1.8% hits; Potency, µM (doses to about 37.8 µM), inactives show top-dose activity change, negative = inhibition, hits mostly inhibitors; Marburg virus pseudotyped entry inhibition, cell reporter; calls by dose curve; tested in HEK293 cells; further: potency means the concentration at half of the fitted maximal effect; on the % scale 0 is the no-effect control and ±100 the full control effect
SARS PLpro yeast-1 – blocks SARS-CoV papain-like protease in a yeast assay. AID 485353. S. cerevisiae expressing SARS-CoV PLpro, growth rescue. Potency, µM (highest dose often 32.9 µM), for the others: at the top dose activity, positive = growth rescue, hits mostly activators. 330,000 compounds, 0.19% hits; calls by dose curve; further: potency means the concentration at half of the fitted maximal effect; 0% is about no effect; nearly all actives have a fitted effect of over 55% in size
FMDV antiviral – blocks foot and mouth disease virus; FMDV antiviral cell-based qHTS; Potency, µM (titrated, usually from 57.9 µM), without a hit: at the top dose activity change, negative = inhibition, usual class: inhibitors; 410,000 compounds, 1.2% hits; calls by dose curve; tested in HEK293T cells; further: read-out not given here; potency means the concentration at half of the fitted maximal effect; on the % scale 0 is the no-effect control and ±100 the full control effect; nearly all actives have a fitted effect of over 45% in size
SARS PLpro yeast-2 – Inhibits SARS-CoV PLP in yeast, hit validation | shares compounds with SARS PLpro yeast-1 | yeast expressing SARS-CoV PLpro, growth phenotype rescue | calls only | 1,000 compounds, 19% hits | AID 652038; call rule not given here
HeLa G2M arrest – inducers of G2/M cell cycle arrest in HeLa cells; shares compounds with MARV entry inh; Potency, µM, most hits filed as inhibitors; HeLa cell cycle G2/M arrest, Hoechst DNA content imaging; 25 compounds, 60% hits
WI-38 tox – toxic to WI-38 fibroblasts in PNC inhibitor counter-screen; shares compounds with MARV entry inh; Potency, µM (highest dose often 46.1 µM), for inactives: top-dose activity change, negative = cytotoxicity, hits mostly inhibitors; 120 tested, under 10 active; AID 2729; WI-38 normal lung fibroblasts, ATPLite luminescence ATP viability, 24 h
PNC inh conf – confirmation of perinucleolar compartment assembly inhibitors. shares compounds with MARV entry inh. PC3M PTB-GFP, PNC prevalence imaging, 16 h. Potency, µM (doses to about 46.1 µM), for the others: at the top dose activity, negative = PNC inhibition, usual class: inhibitors. 120 compounds, 50% hits
PC3M caspase – activates caspase 3/7 in PC3M cells in PNC counter-screen. shares compounds with MARV entry inh. PC3M-GFP caspase 3/7 activation, luminescence, 24 h. activity change, positive = activation, % at 46.1 µM. 120 tested, under 10 active
Active calls of the source: *; i = inactive; ? = inconclusive; . = no result shown; + = active, no number; [ ] = remark or other dose. A selection: hits, their analogues and other compounds. The true share with any hit is near 8%. Unless noted, the call rests on the fitted dose curve; in most records, active means well fitted curve in the direction sought with a large enough effect; inconclusive means small, poorly fitted or top-dose-only effect, or another doubt; inactive means no such curve, though single readings can be large; an effect the other way counts as inactive or inconclusive.

SMILES	HCMV inh	HCV inh	LASV entry inh	MARV entry inh	SARS PLpro yeast-1	FMDV antiviral	WI-38 tox	PNC inh conf	PC3M caspase	others
CN(C)CCNc1c2c(nc3ccccc13)CCC2	-36	?	.	.	2%	-8%	.	.	.
CC(=O)/C(C#N)=C1\NC(=O)C(Cc2ccc(C)c(C)c2)S1 (centres undefined)	-95*	6%	1.3µM*	0.41µM*	-17%	9%	-13%	7.9µM*	0
Cc1c(NC(=O)CSc2nnc3c4ccccc4n(CCc4ccccc4)c3n2)c(=O)n(-c2ccccc2)n1C	-85*	?	0.63µM*	?	1%	?	17%	8.9µM*	-5
Cc1cc(N/N=C/c2ccc(O)cc2O)nc(-c2ccccc2O)n1	.	?	?	?	8%	0%	.	.	.
COc1cccc(CNc2ccc(S(N)(=O)=O)cc2)c1OC	-6	-4%	14%	-3%	?	-3%	.	.	.	SARS PLpro yeast-2=i
CCN(CC)C(=S)SSC(=S)N(CC)CC	-15	.	2.9µM*	3.5µM*	-77%	-12%	?	?	1
Cc1oc(-c2ccccc2Cl)nc1CSCC(=O)N1CCCC1	-78*	?	0.65µM*	?	-8%	24%	9%	4µM*	-6
CCN1C(=O)c2cccc3c(S(=O)(=O)N(C(=O)c4ccncc4)c4ccc(OC)cc4)ccc1c23	11	?	?	?	-33%	22%	-3%	-1%	-3
CC(=O)N(C)C1=C(N2CCOCC2)C(=O)c2ccccc2C1=O	.	0.56µM*	0.58µM*	1.5µM*	1%	2.5µM*	?	?	?
c1ccc2c(c1)CCC[C@H]2Nc1nc2ccccc2[nH]1	.	.	?	-8%	.	.	.	.	.
CN1c2ccccc2C(C)(C)C12CC(c1ccc(Cl)c(S(=O)(=O)N3CCCC3)c1)=NO2 (centres undefined)	.	5%	-9%	22%	12%	.	9%	4µM*	-7
Cc1nn(-c2ccccc2)c2c1N(CCCC(=O)NCc1ccccc1)C(=O)CS2	6	.	-20%[46.1 µM]	.	.	-16%	.	.	.
Cc1cc(SC(C)C(=O)Nc2ncc(Cl)cc2Cl)nc2ccccc12 (centres undefined)	-27	?	5.8µM*	?	-8%	-22%	-14%	11µM*	-1
O=C(NC(CSCc1ccccc1)C(=O)N/N=C/c1ccc(O)cc1O)c1ccc([N+](=O)[O-])cc1 (centres undefined)	-7	10µM*	9.2µM*	4.6µM*	25%	-21%	-3%	?	-3
CCN(CC)c1ccc(N=Cc2ccccc2[N+](=O)[O-])cc1	-4	?	?	?	14%	4%	-20%	-8%	-7
CCOc1cccc(CN2CCC(n3cc(C(=O)N4CCCCC4)nn3)CC2)c1O	.	.	.	.	.	-6%	.	.	.
c1cc2c(cc1[C@H]1OC[C@H]3[C@@H]1CO[C@H]3c1ccc3c(c1)OCO3)OCO2	63	?	.	.	?	?	.	.	.	SARS PLpro yeast-2=i
c1coc(CNc2nc(N3CCCCC3)nc3ccccc23)c1	?	?	?	?	-5%	-6%	.	.	.
COc1cc2c(c(OC)c1OC)-c1ccc(OC)c(=O)cc1[C@@H](NC(C)=O)CC2	-89*	9%	?	?	13%	-3%	.	.	.	HeLa G2M arrest=0.02*
COc1ccc(Cl)cc1NC(=O)COC(=O)CC(C)(C)CC1=NS(=O)(=O)c2ccccc2N1	3	.	?	.	.	?	.	.	.
COc1ccc(CNC(=O)Cn2cc(C(F)(F)F)ccc2=O)cc1	-13	-1%	2%	-12%	-4%	-10%	.	.	.
CC(C)(C)c1ccc(C(=O)c2c[nH]c(C(=O)NCc3cccnc3)c2)cc1	-7	-5%	3%	?	10%	0%	.	.	.
CN(C)S(=O)(=O)c1ccc2c(c1)/C(=C/c1cc3c([nH]1)CCCC3)C(=O)N2	108	?	?	?	.	21%	.	.	.	HeLa G2M arrest=?
O=S(=O)(Nc1cc(Sc2cccc3cccnc23)c(O)c2ccccc12)c1ccc(F)cc1	-100*	11µM*	11µM*	6.5µM*	-6%	13µM*	?	?	?
COc1ccc(/C=C/C(=O)OCC(=O)Nc2ccc(Cl)c(S(=O)(=O)N(C)C)c2)cc1OC	-17	-14%	-10%	-11%	13%	?	3%	7%	-4
SMILES	HCMV inh	HCV inh	LASV entry inh	MARV entry inh	SARS PLpro yeast-1	FMDV antiviral	WI-38 tox	PNC inh conf	PC3M caspase	others
O=S(=O)(c1ccc(OCC(O)CN2CCN(c3ccccc3)CC2)cc1)N1CCOCC1 (centres undefined)	-32	-19%	?	-24%	?	.	.	.	.	SARS PLpro yeast-2=i
Cc1cc(C)n2c(Nc3c(C)cccc3C)c(CC(C)C)nc2n1	?	.	.	.	.	-12%	.	.	.
Nc1ccc2c(c1)C(=O)C(=O)c1ccccc1-2	-98*	2.5µM*	?	5.6µM*	-44%	5.6µM*	28µM*	20µM*	-15
CCCCNc1cc(C)nc(N2CCOCC2)n1	-1	-5%	-3%	-7%	?	0%	.	.	.	SARS PLpro yeast-2=i
CCNc1ccccc(-c2ccc3ccccc3n2)c1=O	48	19%	10%	21%	11µM*	31%	.	.	.	SARS PLpro yeast-2=i
N#Cc1cc2c(OCC(O)CN3CCN(C(c4ccccc4)c4ccccc4)CC3)cccc2[nH]1 (centres undefined)	.	.	.	.	.	-3%	.	.	.
COc1cc(C2CC(=O)c3c([nH]c(C(=O)OCC4CCCCC4)c3C)C2)cc(OC)c1OC (centres undefined)	?	.	-7%[46.1 µM]	?	.	?	.	.	.
O=C(N/N=C/c1cc2c3c(c1O)CCCN3CCC2)c1ccccc1O	-100*	3.2µM*	1.3µM*	1.5µM*	2.8µM*	-9%	-11%	?	-8	SARS PLpro yeast-2=?
CC1CCN(S(=O)(=O)c2nnc(NC(=O)c3ccccc3Br)s2)CC1	-6	4%	.	.	2%	-14%	.	.	.
CC(/C=C/c1ccccc1)=N/NC(=O)c1cc([N+](=O)[O-])cc([N+](=O)[O-])c1	69	-28%	?	?	5%	0%	-20%	?	-2
CCOC(=O)c1nn(-c2ccc(Cl)cc2)c2nc(Nc3ccccc3)cc(=O)n12	?	-18%	-6%	1%	?	3%	.	.	.	SARS PLpro yeast-2=i
